These results are taken from PubChem BioAssay.

Structures are written as SMILES. Where “and” joins values, the source holds several entries; their conditions need not be identical. Equal entries are not always repeated. Calls of active or inactive are those of the source. Rule as the data show it, unless noted: active = inhibition above about 80%; inactive = the rest.

The nature of assay [1]: UWB1.289 ovarian carcinoma cell growth inhibition, synergistic combos for chromothripsis tumors, BGB or cisplatin combos (AID 1671456).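 Also: cells exposed to compound for four days; 0% = vehicle DMSO and 100% = killing by high DMSO.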 To be noted: UWB1.289 ovarian carcinoma cells, stronger effect = higher value.
Assay [2] can be described thus: LFS_MB_2R medulloblastoma cell growth inhibition, synergistic combos for chromothripsis tumors, cisplatin combos (AID 1671457).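 Also: cells exposed to compound for four days before readout.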 As to conditions: LFS_MB_2R medulloblastoma cells, stronger effect = higher value.
A short description of assay [3]: MDA-MB-436 breast carcinoma cell growth inhibition, synergistic combos for chromothripsis tumors, BGB or cisplatin combos (AID 1671458; call rule not given here;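 also: cells exposed for 96 hours; 0% = vehicle DMSO and 100% = killing by high DMSO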). As to conditions: MDA-MB-436 breast carcinoma growth inhibition, drug combinations, stronger effect = higher value.
The nature of assay [4]: UWB1.289_BRCA1 ovarian cancer growth, cell-based, BGB or cisplatin combinations (AID 1671459). To be noted: UWB1.289 BRCA1 ovarian carcinoma, drug combinations, stronger effect = higher value.
Assay [5] in a line: human astrocyte viability loss, single and combined drugs, cytotoxicity control for chromothriptic childhood tumor combination screen, cell-based, BGB or cisplatin IC20 combos (AID 1671460).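 Also: cells exposed to compounds for 96 hours before viability readout; 0% = vehicle and 100% = killing control.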 As to conditions: Human astrocytes, drug combinations, stronger effect = higher value.
Assay [6] can be described thus: growth inhibition of BT084 medulloblastoma cells, cell-based, ICGC_MB145, cisplatin and BGB IC40 combos (AID 1671461).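 Also: cells exposed to drugs for 96 hours; 0% = vehicle DMSO and 100% = high DMSO full killing control.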 To be noted: drug combinations, stronger effect = higher value.
Assay [7] in a line: growth inhibition of RCMB18 medulloblastoma cells, cell-based, cisplatin and BGB IC40 combos (AID 1671462).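 Also: cells exposed to compound for four days.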 To be noted: stronger effect = higher value.
The nature of assay [8]: growth inhibition of CRL1545 osteosarcoma cells, cell-based, cisplatin and BGB IC20 combos (AID 1671464).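 Also: cells exposed to compound for 96 hours before readout; 0% = vehicle DMSO and 100% = high DMSO killing control.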 To be noted: stronger effect = higher value.
The subject of the next assay is F380Y. Nature of the assay: modulators of BK channel variants, profiling panel, selectivity assay, cell-based, U2OS BacMam, thallium flux, beta subunits (AID 1259406;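 active = thallium flux through the channel raised or lowered by more than 3 SD from vehicle-only wells, actives on both sides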;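 also: initial slope of Thallos dye fluorescence rise after thallium is added; log ratio against the mean of 0.3% DMSO vehicle wells on the same plate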). To be noted: at 30 µM.
The next assay deals with F380Y/beta2Delta. The description is as above. To be noted: at 30 µM.
The target in assay [9] is Calcium-activated potassium channel subunit alpha-1 (Homo sapiens) + Leucine-rich repeat-containing protein 26 (Homo sapiens) (UniProt Q12791+Q2I0M4). The description is as above. As to conditions: F380Y/Slo1WT/gamma1, at 30 µM.
Calcium-activated potassium channel subunit alpha-1 (Homo sapiens) + Leucine-rich repeat-containing protein 26 (Homo sapiens), sequence (Q2I0M4 whole entry, looked up, one chain of several): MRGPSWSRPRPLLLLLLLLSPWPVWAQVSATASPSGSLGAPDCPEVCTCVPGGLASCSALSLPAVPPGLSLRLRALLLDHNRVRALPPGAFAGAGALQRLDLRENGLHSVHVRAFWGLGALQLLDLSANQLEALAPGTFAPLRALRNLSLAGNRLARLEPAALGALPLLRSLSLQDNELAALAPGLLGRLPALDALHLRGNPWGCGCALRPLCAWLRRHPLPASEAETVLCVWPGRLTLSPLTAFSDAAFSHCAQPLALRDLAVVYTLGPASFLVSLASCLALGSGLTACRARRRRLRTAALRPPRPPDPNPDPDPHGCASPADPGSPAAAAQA
Another assay has as its system R275C. The assay is described as above. To be noted: at 30 µM.
Another assay deals with R275C/beta1. The description is as above. As to conditions: at 30 µM.
For the next assay, the system named is R275C/beta2Delta. The description is as above. As to conditions: at 30 µM.
The next assay deals with F380Y/beta1. The description is as above. As to conditions: at 30 µM.
A further assay deals with F380Y/beta4. The description is as above. To be noted: at 30 µM.
A further assay deals with R275C/beta4. The assay is described as above. To be noted: at 30 µM.
In the next assay the test system is R275C/Slo1WT/beta2. The description is as above. As to conditions: at 30 µM.
Setting [10] is: measured here: inhibition with BGB combination, at 0.05 µM.
The mark [11] stands for this setting: measured here: inhibition with cisplatin combination, at 0.05 µM.
Setting [12] is: measured here: combination with cisplatin, at 0.5 µM.
The mark [13] stands for this setting: measured here: combination with cisplatin, at 5 µM.
Setting [14] is: measured here: BGB combination, at 0.5 µM.
Where [15] appears, read: measured here: BGB combination, at 5 µM.
[16] abbreviates: measured here: cisplatin combination, at 0.5 µM.
[17] abbreviates: measured here: cisplatin combination, at 5 µM.
Where [18] appears, read: BGB combination, concentration series, at 5 µM.
Setting [19] is: cisplatin combination, concentration series, at 5 µM.
Setting [20] is: measured here: combo with BGB IC20, at 0.5 µM.
Where [21] appears, read: measured here: combo with cisplatin IC20, at 0.5 µM.
Where [22] appears, read: cisplatin combination, at 0.5 µM.
Setting [23] is: measured here: BGB IC40 combination 0.05 uM, at 0.05 µM.
[24] abbreviates: measured here: BGB IC40 combination, at 0.05 µM.
[25] abbreviates: measured here: with BGB IC20 combination, at 0.5 µM.
Setting [26] is: measured here: with cisplatin IC20 combination, at 0.5 µM.

Usually inhibition stands for the change of the read-out against control, counted positive when it falls. In the case of `O=NN(CCCl)C(=O)NC1CCCCC1`, the inhibition is -3.74% (inactive) and -1.89% (inactive) in assay [1] (at 0.5 µM); -37.8% and -16.5% in assay [1] (setting [10]); -17.9% and -15% in assay [1] (setting [11]); -23.1% (inactive) and -22.9% (inactive) in assay [2] (at 0.5 µM); -21.1% and -18.8% in assay [2] (setting [12]); -70.5% and -18.7% in assay [2] (setting [13]). Also, the inhibition in [3] (at 0.5 µM) was -40.6% (inactive) and -11.5% (inactive); in assay [3] (setting [14]), -36.9% and -5.88%; in assay [3] (setting [15]), -35% and -10.4%; in assay [3] (setting [16]), -61.4% and -18.5%; in assay [3] (setting [17]) it was -41.1% and -14.2%; in [4] (setting [18]), -29.6% and 11.3%. The inhibition in assay [4] (at 0.5 µM) is -16.2% (inactive) and 2.2% (inactive); in [4] (setting [19]), 3.2% and 10.4%; in assay [5] (at 0.5 µM), -9.22% (inactive) and 7.1% (inactive); in [5] (setting [20]) it was -20% and 5.8%; in assay [5] (setting [21]) it was -3.02% and 3.4%; in assay [6] (at 0.5 µM), -34.8% (inactive) and -13.6% (inactive). Also, the inhibition in assay [6] (setting [22]) is -11.4% and -21.6%; in assay [6] (cisplatin combination, at 5 µM) it was 1.31% and -15.5%; in assay [6] (setting [23]), -11% and -18.6%; in [6] (single agent, at 5 µM), -27.6% and -16%; in assay [7] (at 0.5 µM), -19.6% (inactive) and -7.56% (inactive); in assay [7] (cisplatin combo, at 5 µM), -8.32% and -2.07%. Moreover, the inhibition was 3.33% and -8.31% in assay [7] (setting [24]); -12.9% and 7.07% in assay [7] (setting [12]); -26.9% and -32.7% in assay [7] (single agent, at 5 µM); -41.9% (inactive) and 12.8% (inactive) in assay [8] (at 0.5 µM); -11.7% and 21.6% in assay [8] (setting [25]); -60.6% and 8.43% in [8] (setting [26]). For the same molecule, the inhibition in [8] (single agent, at 0.05 µM) was -56.9% and 27.3%; in assay [8] (single agent, at 5 µM) it was -2.19% and 10%.

Turning to `O=C(O)CCCCCCCC(=O)O`, the inhibition in assay [1] (at 0.5 µM) is -13.5% (inactive); in [1] (setting [10]), -19.6%; in assay [1] (setting [11]) it was -0.85%; in assay [2] (at 0.5 µM), -13.9% (inactive); in [2] (setting [12]), -13.8%; in assay [2] (setting [13]), -48.8%. For the same molecule, the inhibition in assay [3] (at 0.5 µM) was -29.2% (inactive); in [3] (setting [14]), -23.3%; in assay [3] (setting [15]), -29%; in assay [3] (setting [16]), -37.4%; in assay [3] (setting [17]), -23.5%; in assay [4] (setting [18]) it was -15.5%. In addition, the inhibition in assay [4] (at 0.5 µM) is -19.3% (inactive); in [4] (setting [19]), -16.1%; in assay [5] (at 0.5 µM), -11.4% (inactive); in assay [5] (setting [20]), -13.8%; in assay [5] (setting [21]), -20%; in assay [6] (at 0.5 µM), -17.8% (inactive). Also, the inhibition was -4.5% in assay [6] (setting [22]); -12.5% in assay [6] (cisplatin combination, at 5 µM); 4.07% in assay [6] (setting [23]); -1.2% in [6] (single agent, at 5 µM); -9.8% (inactive) in assay [7] (at 0.5 µM); -40.4% in [7] (cisplatin combo, at 5 µM). For the same molecule, the inhibition is -4.46% in assay [7] (setting [24]); -13.4% in assay [7] (setting [12]); -26.4% in [7] (single agent, at 5 µM); -28.2% (inactive) in [8] (at 0.5 µM); -60.3% in assay [8] (setting [25]); -14.7% in assay [8] (setting [26]). Also, the inhibition in [8] (single agent, at 0.05 µM) is -52%; in assay [8] (single agent, at 5 µM), -52.1%.

Take `COc1ccc(CC2c3cc(OC)c(OC)cc3CC[N+]2(C)CCC(=O)OCCCCCOC(=O)CC[N+]2(C)CCc3cc(OC)c(OC)cc3C2Cc2ccc(OC)c(OC)c2)cc1OC` (stereo not given): the log fold change Tl+ flux is -0.0106 (inactive) in the assay on F380Y; -0.00992 (inactive) in the assay on F380Y/beta2Delta; -0.0136 (inactive) in [9]; -0.0147 (inactive) in the assay with R275C; 0.0284 (inactive) with R275C/beta1; -0.0198 (inactive) with R275C/beta2Delta.

`CN1CCN(C2=Nc3cc(F)ccc3Cc3ccccc32)CC1`: the log fold change Tl+ flux is 0.06 (inactive) with F380Y; 0.0457 (inactive) in the assay on F380Y/beta1; 0.0383 (inactive) in the assay with F380Y/beta2Delta; 0.075 (inactive) in the assay with F380Y/beta4; -0.0172 (inactive) in assay [9]; -0.0264 (inactive) with R275C. Also, the log fold change Tl+ flux was 0.0276 (inactive) in the assay with R275C/beta1, 0.0198 (inactive) with R275C/beta2Delta, 0.0369 (inactive) with R275C/beta4 and 0.0225 (inactive) in the assay on R275C/Slo1WT/beta2.
